# In PubChem BioAssay (EPA / NIEHS):
# The source made the active and inactive calls. The calls were made as follows: active = hit-call score of the fitted dose curve at least 0.9, where 1 is the maximum; inactive = score below 0.9.
# Tests used:
# [1] = read-out: Cyclin D1 (CCND1), CCND1 (gene 595); experiment: LTEA_HepaRG_CCND1: Life Technologies and Expression Analysis (LTEA) Assay for Cyclin D1 (CCND1) using HepaRG (AID 2283451); settings: mRNA level, 48 h; actives raise or lower the signal;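 as to AC50: differentiated human HepaRG liver cells in serum-free induction medium; TaqMan qRT-PCR transcript level normalised to ACTB GAPDH and POLR2A housekeeping genes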
# How it was run: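 HepaRG plated 48 h, medium switched to serum-free induction medium, chemicals added in duplicate (top 100 uM, half-log steps, 0.5% DMSO) for 48 h, cells lysed, RNA measured by TaqMan qRT-PCR.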
# [2] = read-out: catalase (CAT), CAT (gene 847); experiment: LTEA_HepaRG_CAT: Life Technologies and Expression Analysis (LTEA) Assay for catalase (CAT) using HepaRG (AID 2283452); settings: mRNA level, 48 h; actives raise or lower the signal
# How it was run: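 Differentiated HepaRG cells in serum-free induction medium were dosed 48 h in duplicate, eight half-log concentrations from 100 uM in 0.5% DMSO. Transcript measured by TaqMan qRT-PCR, normalised to ACTB/GAPDH/POLR2A, fitted bidirectionally against DMSO.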
# [3] = read-out: flavin-containing dimethylaniline monooxygenases 3 (FMO3), FMO3 (gene 2328); experiment: LTEA_HepaRG_FMO3: Life Technologies and Expression Analysis (LTEA) Assay for flavin-containing dimethylaniline monooxygenases 3 (FMO3) using HepaRG (AID 2283453); settings: mRNA level, 48 h; actives raise or lower the signal;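 as to AC50: differentiated human HepaRG liver cells in serum-free induction medium; FMO3 transcript by TaqMan qRT-PCR normalized to ACTB GAPDH and POLR2A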
# How it was run: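 FMO3 transcript quantified by TaqMan qRT-PCR against three housekeeping genes after 48 h chemical exposure of HepaRG cells. Eight-point half-log series, top 100 uM, 0.5% DMSO vehicle; phenobarbital 1mM induction control; up- or down-regulation fitted.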
# [4] = read-out: Cytochrome P450 (CYP1A1), CYP1A1 (gene 1543); experiment: LTEA_HepaRG_CYP1A1: Life Technologies and Expression Analysis (LTEA) Assay for Cytochrome P450 (CYP1A1) using HepaRG (AID 2283454); settings: mRNA level, 48 h; actives raise or lower the signal
# How it was run: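 HepaRG, 48 h post-plating switched to serum-free induction medium; 8-pt conc-response (top 100 uM, half-log, 0.5% DMSO), duplicates, 48 h. Lysis in RLT, TaqMan qRT-PCR for CYP1A1; gain or loss vs DMSO.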
# [5] = read-out: CFLAR gene, CFLAR (gene 8837); experiment: LTEA_HepaRG_CFLAR: Life Technologies and Expression Analysis (LTEA) Assay for CFLAR gene using HepaRG (AID 2283455); settings: mRNA level, 48 h; actives raise or lower the signal
# How it was run: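 Gain- or loss-of-signal changes in CFLAR transcript were fitted bidirectionally relative to 0.5% DMSO. Cells (HepaRG, duplicate wells) were dosed for 48 h across eight half-log concentrations topping at 100 uM; quantitation by TaqMan qRT-PCR.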
# [6] = read-out: Forkhead box O1 (FOXO1), FOXO1 (gene 2308); experiment: LTEA_HepaRG_FOXO1: Life Technologies and Expression Analysis (LTEA) Assay for Forkhead box O1 (FOXO1) using HepaRG (AID 2283456); settings: mRNA level, 48 h; actives raise or lower the signal
# How it was run: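 Using one lot of HepaRG hepatic cells kept in 0.5% DMSO, the team applied test chemicals in duplicate, half-log dilutions from 100 uM, for 48 h. Expression, normalised to ACTB/GAPDH/POLR2A, was compared with vehicle in either direction.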
# [7] = read-out: growth arrest and DNA damage 45 (GADD45A), GADD45A (gene 1647); experiment: LTEA_HepaRG_GADD45A: Life Technologies and Expression Analysis (LTEA) Assay for growth arrest and DNA damage 45 (GADD45A) using HepaRG (AID 2283458); settings: mRNA level, 48 h; actives raise or lower the signal
# How it was run: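 GADD45A expression was measured by TaqMan qRT-PCR against three housekeeping genes (ACTB, GAPDH, POLR2A) after 48 h treatment of HepaRG cells. Eight-point half-log series up to 100 uM in 0.5% DMSO, run in duplicate.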
# [8] = read-out: Forkhead box O3 (FOXO3), FOXO3 (gene 2309); experiment: LTEA_HepaRG_FOXO3: Life Technologies and Expression Analysis (LTEA) Assay for Forkhead box O3 (FOXO3) using HepaRG (AID 2283459); settings: mRNA level, 48 h; actives raise or lower the signal
# How it was run: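 Gene-expression endpoint: FOXO3 transcript level by qRT-PCR in HepaRG cultures treated 48 h with chemicals up to 100 uM (half-log, 0.5% DMSO vehicle).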
# [9] = read-out: ABC Transporter (ABCB1), ABCB1 (gene 5243); experiment: LTEA_HepaRG_ABCB1: Life Technologies and Expression Analysis (LTEA) Assay for ABC Transporter (ABCB1) using HepaRG (AID 2283460); settings: mRNA level, 48 h; actives raise or lower the signal
# How it was run: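 Human liver HepaRG line treated 48 h with up to 100 uM compound (eight half-log points, 0.5% DMSO); ABCB1 mRNA change fitted bidirectionally against DMSO controls.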
# [10] = read-out: growth arrest and DNA damage 45 (GADD45B), GADD45B (gene 4616); experiment: LTEA_HepaRG_GADD45B: Life Technologies and Expression Analysis (LTEA) Assay for growth arrest and DNA damage 45 (GADD45B) using HepaRG (AID 2283461); settings: mRNA level, 48 h; actives raise or lower the signal
# How it was run: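 HepaRG, ~100,000 cells/well, 48 h plating; serum-free induction medium; cpd 100 uM top, half-log x8, 0.5% DMSO, duplicate, 48 h; lysis in RLT, RNA isolation, qRT-PCR; norm ACTB/GAPDH/POLR2A; bidirectional fit vs DMSO.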
# [11] = read-out: ABC Transporter (ABCC3), ABCC3 (gene 8714); experiment: LTEA_HepaRG_ABCC3: Life Technologies and Expression Analysis (LTEA) Assay for ABC Transporter (ABCC3) using HepaRG (AID 2283462); settings: mRNA level, 48 h; actives raise or lower the signal
# How it was run: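 Human HepaRG, 48 h dosing, 8-pt half-log series from 100 uM, 0.5% DMSO vehicle, duplicates. ABCC3 mRNA by TaqMan qRT-PCR, housekeeping-normalized; bidirectional curve fit vs DMSO.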
# [12] = read-out: ABC Transporter (ABCB11), ABCB11 (gene 8647); experiment: LTEA_HepaRG_ABCB11: Life Technologies and Expression Analysis (LTEA) Assay for ABC Transporter (ABCB11) using HepaRG (AID 2283463); settings: mRNA level, 48 h; actives raise or lower the signal
# How it was run: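 Using HepaRG cultures held in 0.5% DMSO, chemicals were tested at half-log dilutions from 100 uM for 48 h. Induction or suppression of ABCB11 mRNA, normalized to ACTB, GAPDH and POLR2A, was fitted bidirectionally against vehicle.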
# [13] = read-out: ABC Transporter (ABCC2), ABCC2 (gene 1244); experiment: LTEA_HepaRG_ABCC2: Life Technologies and Expression Analysis (LTEA) Assay for ABC Transporter (ABCC2) using HepaRG (AID 2283464); settings: mRNA level, 48 h; actives raise or lower the signal
# How it was run: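 HepaRG, 48 h post-plating; serum-free induction medium; cpd 8-pt, 100 uM top, half-log, 0.5% DMSO, duplicate, 48 h. Readout: ABCC2 mRNA by qRT-PCR, norm. ACTB/GAPDH/POLR2A. Bidirectional fit vs DMSO baseline.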
# [14] = read-out: Broad substrate specificity ATP-binding cassette transporter ABCG2 (Homo sapiens) (UniProt Q9UNQ0); experiment: LTEA_HepaRG_ABCG2: Life Technologies and Expression Analysis (LTEA) Assay for ABC Transporter (ABCG2) using HepaRG (AID 2283465); settings: mRNA level, 48 h; actives raise or lower the signal
# How it was run: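 Gene expression of ABCG2 in HepaRG liver cells is quantified by qRT-PCR following 48 h exposure across an eight-point series topping at 100 uM. Values come from bidirectional fitting relative to DMSO vehicle.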
# [15] = read-out: ATP-citrate lyase (ACLY), ACLY (gene 47); experiment: LTEA_HepaRG_ACLY: Life Technologies and Expression Analysis (LTEA) Assay for ATP-citrate lyase (ACLY) using HepaRG (AID 2283466); settings: mRNA level, 48 h; actives raise or lower the signal
# How it was run: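 ACLY expression changes in human HepaRG liver cells are quantified by qRT-PCR after 48 h exposure to test chemicals (maximum 100 uM, half-log steps). Values are fitted in both directions relative to 0.5% DMSO vehicle.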
# [16] = read-out: Peroxisomal acyl-coenzyme A oxidase 1 (ACOX1) gene, ACOX1 (gene 51); experiment: LTEA_HepaRG_ACOX1: Life Technologies and Expression Analysis (LTEA) Assay for Peroxisomal acyl-coenzyme A oxidase 1 (ACOX1) gene using HepaRG (AID 2283467); settings: mRNA level, 48 h; actives raise or lower the signal
# How it was run: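 Human HepaRG hepatic cultures, 48 h treatment with test chemicals up to 100 uM. ACOX1 expression read by qRT-PCR relative to 0.5% DMSO vehicle.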
# [17] = read-out: Alkaline Phosphatase, Placental (ALPP) gene, ALPP (gene 250); experiment: LTEA_HepaRG_ALPP: Life Technologies and Expression Analysis (LTEA) Assay for Alkaline Phosphatase, Placental (ALPP) gene using HepaRG (AID 2283468); settings: mRNA level, 48 h; actives raise or lower the signal;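 as to AC50: differentiated human HepaRG liver cells in serum-free induction medium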
# How it was run: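 HepaRG, 48 h plating then 48 h dosing, serum-free induction medium, 0.5% DMSO. 8 conc, half-log, max 100 uM, duplicates. Endpoint: ALPP transcript by qRT-PCR, housekeeping-normalized; gain or loss fitted vs DMSO.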
# [18] = read-out: Bcl-2 (BAD) gene, BAD (gene 572); experiment: LTEA_HepaRG_BAD: Life Technologies and Expression Analysis (LTEA) Assay for Bcl-2 (BAD) gene using HepaRG (AID 2283469); settings: mRNA level, 48 h; actives raise or lower the signal
# How it was run: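 Activity values reflect up- or down-regulation of BAD mRNA in human HepaRG hepatic cells treated 48 h in serum-free medium, with eight-point half-log dosing capped at 100 uM and 0.5% DMSO vehicle.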
# [19] = read-out: Bcl-2 (BAX) gene, BAX (gene 581); experiment: LTEA_HepaRG_BAX: Life Technologies and Expression Analysis (LTEA) Assay for Bcl-2 (BAX) gene using HepaRG (AID 2283470); settings: mRNA level, 48 h; actives raise or lower the signal
# How it was run: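 Gene expression measured by Fluidigm qRT-PCR with three housekeeping genes for normalisation. HepaRG cells, plated 48 h beforehand, treated 48 h at up to 100 uM (8-point, half-log) in 0.5% DMSO. Bidirectional fitting versus DMSO.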
# [20] = CEETOX_H295R_TESTO: CeeTox H295R High-throughput Steroidogenesis Assay for Testosterone (TESTO) (AID 2283457); settings: actives raise or lower the signal;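 as to AC50: cells exposed to chemicals for 48 h before medium collection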
# How it was run: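 H295R, passage ≤10, 48 h dosing; media extracted with MTBE → HPLC-MS/MS for testosterone; 7-pt standard curve sets LLOQ/ULOQ; bidirectional fit vs DMSO; MTT viability same wells.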
# Broad substrate specificity ATP-binding cassette transporter ABCG2 (Homo sapiens), sequence (Q9UNQ0 whole entry, looked up): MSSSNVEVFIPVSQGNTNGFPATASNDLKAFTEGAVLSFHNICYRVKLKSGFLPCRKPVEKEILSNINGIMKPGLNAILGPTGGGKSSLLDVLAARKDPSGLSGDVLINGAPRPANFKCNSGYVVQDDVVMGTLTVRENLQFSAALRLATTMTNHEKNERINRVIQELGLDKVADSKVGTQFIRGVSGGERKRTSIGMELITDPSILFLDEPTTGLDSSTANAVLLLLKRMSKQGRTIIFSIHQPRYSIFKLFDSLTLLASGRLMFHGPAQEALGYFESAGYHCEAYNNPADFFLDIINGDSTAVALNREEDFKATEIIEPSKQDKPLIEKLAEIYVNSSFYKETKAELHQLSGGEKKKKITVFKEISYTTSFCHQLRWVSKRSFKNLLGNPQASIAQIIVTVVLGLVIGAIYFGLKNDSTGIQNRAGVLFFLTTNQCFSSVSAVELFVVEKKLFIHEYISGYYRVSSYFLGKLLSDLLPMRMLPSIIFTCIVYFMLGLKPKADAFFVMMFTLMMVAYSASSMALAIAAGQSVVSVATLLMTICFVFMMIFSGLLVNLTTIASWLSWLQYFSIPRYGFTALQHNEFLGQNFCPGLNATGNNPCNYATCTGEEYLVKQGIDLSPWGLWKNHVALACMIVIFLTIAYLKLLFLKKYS
smiles,measurement,setting,value
Oc1ccccc1,outcome,[1],inactive
same,outcome,[2],inactive
same,outcome,[3],inactive
same,outcome,[4],inactive
same,outcome,[5],inactive
same,outcome,[6],inactive
same,outcome,[7],inactive
same,outcome,[8],inactive
same,outcome,[9],inactive
same,outcome,[10],inactive
same,outcome,[11],inactive
same,outcome,[12],inactive
same,outcome,[13],inactive
same,outcome,[14],inactive
same,outcome,[15],inactive
same,outcome,[16],inactive
same,outcome,[17],inactive
same,outcome,[18],inactive
same,outcome,[19],inactive
Cc1c2ccccc2c(C)c2c1ccc1ccccc12,AC50,[1],86.4 µM (active)
same,AC50,[2],48.5 µM (active)
same,AC50,[3],34.2 µM (active)
same,AC50,[4],11.9 µM (active)
same,AC50,[5],40.9 µM (active)
same,AC50,[6],75 µM (active)
same,outcome,[20],inactive
same,AC50,[7],61.9 µM (active)
same,AC50,[8],13 µM (active)
same,outcome,[9],inactive
same,AC50,[10],50 µM (active)
same,AC50,[11],12.7 µM (active)
same,AC50,[12],30.6 µM (active)
same,outcome,[13],inactive
same,AC50,[14],12.8 µM (active)
same,outcome,[15],inactive
same,AC50,[16],27.7 µM (active)
same,AC50,[17],39.7 µM (active)
same,outcome,[18],inactive
same,AC50,[19],63.1 µM (active)
O=c1c(-c2ccc(O)cc2)coc2cc(O)cc(O)c12,outcome,[1],inactive
same,outcome,[2],inactive
same,outcome,[3],inactive
same,outcome,[4],inactive
same,outcome,[5],inactive
same,outcome,[6],inactive
same,AC50,[20],12.3 µM (active)
same,outcome,[7],inactive
same,outcome,[8],inactive
same,outcome,[9],inactive
same,outcome,[10],inactive
same,outcome,[11],inactive
same,AC50,[12],9.92 µM (active)
same,outcome,[13],inactive
same,outcome,[14],inactive
same,outcome,[16],inactive
same,outcome,[17],inactive
same,outcome,[18],inactive
same,outcome,[19],inactive
